Compounds without any hit were thinned out: in the full panel of roughly 79,000, 15% have a hit. Active and inactive are the calls of the source. Rule as the data show it: active = growth inhibition above about 70%; inactive = the rest.
Tests used:
[1] = NCI Yeast Anticancer Drug Screen. Data for the rad52 strain (AID 147);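 also: 0% = growth of vehicle-treated control cultures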; settings: S. cerevisiae rad52 mutant growth inhibition, hits give high values
In short: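 Vehicle-treated cultures served as the reference for growth inhibition of compound-exposed yeast bearing a DNA repair mutation.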

[2] = NCI Yeast Anticancer Drug Screen. Data for the wt1 strain (AID 149);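 also: 0% = growth of vehicle-treated wt1 cultures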; settings: S. cerevisiae wt1 strain (SPY 50644) growth inhibition, hits give high values
In short: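 The wt1 strain was treated with compounds, and growth was compared with vehicle-treated cultures to give inhibition.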

[3] = NCI Yeast Anticancer Drug Screen. Data for the rad50EPP+ strain (AID 151);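 also: 0% = growth of vehicle-treated control cultures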; settings: S. cerevisiae rad50 mutant strain, hits give high values
In short: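 In this screen, rad50EPP+ yeast were exposed to compounds. Growth inhibition was scored against vehicle-treated controls.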

[4] = NCI Yeast Anticancer Drug Screen. Data for the mgt1 strain (AID 153); settings: S. cerevisiae mgt1 mutant growth inhibition, hits give high values
In short: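 mgt1 strain exposed; growth vs vehicle control recorded as inhibition.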

[5] = NCI Yeast Anticancer Drug Screen. Data for the rad50 strain (AID 155);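 also: 0% = growth of vehicle-only cultures of the same strain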; settings: S. cerevisiae rad50 strain growth inhibition, hits give high values
In short: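 Cells are treated with compound, grown, and their growth is then scored against vehicle-only cultures of the same repair-deficient yeast strain.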

[6] = NCI Yeast Anticancer Drug Screen. Data for the mec2-1 strain (AID 157); settings: S. cerevisiae mec2-1 strain, hits give high values
In short: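 Vehicle-treated cultures served as reference for growth inhibition of compound-exposed mec2-1 yeast.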

[7] = NCI Yeast Anticancer Drug Screen. Data for the rad14 strain (AID 159);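 also: 0% = growth of vehicle-treated control cultures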; settings: S. cerevisiae rad14 strain growth inhibition, hits give high values
In short: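 Readout: yeast growth inhibition, referenced to vehicle-only cultures. Strain bears a defined alteration in DNA damage repair.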

[8] = NCI Yeast Anticancer Drug Screen. Data for the sgs1 mgt1 strain (AID 161);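 also: 0% = growth of cultures given vehicle only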; settings: S. cerevisiae sgs1 mgt1 strain, hits give high values
In short: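 Inhibition of yeast growth, normalised to vehicle-treated controls, is reported for a strain bearing genetic alterations in DNA damage repair.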

[9] = NCI Yeast Anticancer Drug Screen. Data for the CLN2oe strain (AID 163);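 also: 0% = growth of vehicle-only control cultures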; settings: S. cerevisiae CLN2oe strain, hits give high values
In short: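 Inhibition relative to vehicle-treated yeast is reported. Cells: strain with genetic alteration in cell-cycle control, grown with compound.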

[10] = NCI Yeast Anticancer Drug Screen. Data for the cln2 rad14 strain (AID 165);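 also: 0% = growth equal to vehicle treated cultures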; settings: S. cerevisiae cln2 rad14 strain, hits give high values
In short: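 Each compound was tested on cln2 rad14 yeast. Inhibition of growth was calculated against vehicle-exposed controls.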

[11] = NCI Yeast Anticancer Drug Screen. Data for the bub3 strain (AID 167); settings: S. cerevisiae bub3 mutant strain, hits give high values
In short: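 Part of a panel of yeast mutants defective in DNA damage repair or cell cycle regulation. Each strain is grown with compound, and inhibition is calculated relative to solvent-treated cultures.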

[12] = NCI Yeast Anticancer Drug Screen. Data for the wt2 strain (AID 169);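 also: 0% = growth of vehicle-treated yeast cultures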; settings: S. cerevisiae wt2 strain growth inhibition, hits give high values
In short: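 Inhibition of yeast growth was determined after compound treatment, normalised to controls receiving only vehicle.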

[13] = NCI Yeast Anticancer Drug Screen. Data for the mlh1 strain (AID 171);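 also: 0% = growth of vehicle-treated control cultures of the same strain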; settings: S. cerevisiae mlh1 strain growth inhibition, hits give high values
In short: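 Vehicle-normalised growth inhibition of a repair- or checkpoint-altered yeast strain following compound treatment.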

[14] = NCI Yeast Anticancer Drug Screen. Data for the sgs1 strain (AID 173);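 also: 0% = growth of vehicle-only control cultures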; settings: S. cerevisiae sgs1 mutant, hits give high values
In short: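 Screen format: yeast with repair or checkpoint alterations, compound exposure, growth read relative to vehicle.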

[15] = NCI Yeast Anticancer Drug Screen. Data for the mlh1 rad18 strain (AID 175); settings: S. cerevisiae mlh1 rad18 strain growth inhibition, hits give high values
In short: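 Vehicle-treated cultures served as the reference for growth inhibition in a yeast strain carrying DNA damage repair alterations exposed to each compound.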

[16] = NCI Yeast Anticancer Drug Screen. Data for the rad18 strain (AID 177); settings: S. cerevisiae rad18 mutant growth inhibition, hits give high values
In short: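 Test articles were incubated with altered yeast defective in DNA damage repair. Results are given as inhibition of growth versus vehicle.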

[17] = at 5.0 µM (retest, dose inferred, filed as 0.5)
[18] = at 50.0 µM (retest, dose inferred, filed as 5.0)

Measured: growth inhibition

Cc1c(-c2ccccc2)[nH]c2ccccc12
inactive: [1]; at 1.2 µM -7% | [1]; at 3.7 µM -8% | [1]; at 11.0 µM -4% | [2]; at 1.2 µM -21% | [2]; at 3.7 µM -12% | [2]; at 11.0 µM -23% | [3]; at 1.2 µM -2% | [3]; at 3.7 µM 20% | [3]; at 11.0 µM 16% | [3]; at 33.0 µM 52% | [4]; at 1.2 µM -19% | [4]; at 3.7 µM -12% | [4]; at 11.0 µM -11% | [5]; at 1.2 µM -4% | [5]; at 3.7 µM -8% | [5]; [17] 33% | [5]; at 11.0 µM -12% | [6]; at 1.2 µM -2% | [6]; at 3.7 µM 8% | [6]; [17] 48% | [6]; at 11.0 µM -2% | [7]; at 1.2 µM -2% | [7]; at 3.7 µM 0% | [7]; at 11.0 µM 2% | [8]; [17] -1% | [9]; at 1.2 µM 5% | [9]; at 3.7 µM 3% | [9]; at 11.0 µM 1% | [10]; [17] 51% | [11]; at 1.2 µM -6% | [11]; at 3.7 µM -7% | [11]; [17] 22% | [11]; at 11.0 µM -15% | [12]; at 1.2 µM 10% | [12]; at 3.7 µM 5% | [12]; at 11.0 µM 6% | [12]; at 33.0 µM 68% | [13]; at 1.2 µM 7% | [13]; at 3.7 µM 8% | [13]; at 11.0 µM 6% | [14]; at 1.2 µM 14% | [14]; at 3.7 µM 19% | [14]; at 11.0 µM 14% | [15]; [17] 38% | [16]; at 1.2 µM 3% | [16]; at 3.7 µM 5% | [16]; at 11.0 µM -9%
active: [1]; at 33.0 µM 94% | [1]; at 100.0 µM 99% | [2]; at 33.0 µM 92% | [2]; at 100.0 µM 98% | [3]; at 100.0 µM 98% | [4]; at 33.0 µM 95% | [4]; at 100.0 µM 98% | [5]; at 33.0 µM 95% | [5]; [18] 81% | [5]; at 50.0 µM 91.3% | [5]; at 100.0 µM 98% | [6]; at 33.0 µM 94% | [6]; [18] 85% | [6]; at 50.0 µM 92.5% | [6]; at 100.0 µM 98% | [7]; at 33.0 µM 95% | [7]; at 100.0 µM 98% | [8]; [18] 99% | [8]; at 50.0 µM 93.5% | [9]; at 33.0 µM 98% | [9]; at 100.0 µM 99% | [10]; [18] 99% | [10]; at 50.0 µM 92.3% | [11]; at 33.0 µM 95% | [11]; [18] 98% | [11]; at 50.0 µM 91.8% | [11]; at 100.0 µM 98% | [12]; at 100.0 µM 99% | [13]; at 33.0 µM 96% | [13]; at 100.0 µM 98% | [14]; at 33.0 µM 97% | [14]; at 100.0 µM 100% | [15]; [18] 96% | [15]; at 50.0 µM 91.2% | [16]; at 33.0 µM 97% | [16]; at 100.0 µM 99%

Reference: PubChem BioAssay (NCI)
